The values that follow come from PubChem BioAssay (NCI).

SMILES strings stand for the structures. Compounds without any hit were thinned out: in the full panel of roughly 83,000, 20% have a hit.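 Method: cells in 96-well plates; compound added at one concentration; 48 h incubation; percent growth measured; values under 10 scored active.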 Unmarked numbers belong to inactive results. The source made the active and inactive calls.

In the first test the test system is OVCAR-4 ovarian. As to the kind of experiment: NCI-60 one-dose screen, 48 h (100 = growth as untreated, 0 = no growth, -100 = all killed). The following applies: 10 µM unless noted.
For `O=C(NCCCNc1nccc(-n2ccc3cccnc32)n1)c1c(F)cccc1F`, the growth is 94.9%.
With `COc1ccc(C(=O)c2cc(OC)c3c(c2)OCO3)cc1O`, the growth is 37.7%.
Still for that read-out and setting: next, `Cc1cc(C(C)(C)C)ccc1S`: 99.2%; `Cn1cnc2c(N3CCN(C(=O)OCc4ccc5c(Cl)cc(Cl)c(O)c5n4)CC3)nc(Cl)nc21`: 32.7%.
Consider `Fc1ccccc1-c1nc(-c2nc3cc(Cl)c(Cl)cc3[nH]2)c2ccccn12`, for which the growth was 1.61% (active).
On the same count and under the same terms, next, `C1=Cc2ccccc2N(c2nnc(-c3ccccc3)o2)c2ccccc21`: 92.1%; `COc1cc(C2CC(c3ccc4c(c3)OCO4)=NN2C=O)cc(OC)c1OC` (stereo unspecified): 57.7%.
As for `COc1ccc(/C=C2/C(=O)NC(SCC(=O)N3CCN(c4cc5c(cc4F)c(=O)c(C(=O)O)cn5C4CC4)CC3)=NC2N)cc1OC` (stereo unspecified), the growth was 107%.
Consider `COc1cc(NCCCCCN)c2ncccc2c1`, for which the growth was 86.8%.
For the compound `C=C1CCC2C(C)(CO)C(O)CCC2(C)C1C/C=C1/C(=O)OCC1Oc1ccccc1C` (stereo unspecified), the growth was 74.8%.
The same measure, in the same setting: next, `CCCCCCCCCCCCCCCCNC(=O)OC(C)C`: -39.2% (active); `O=C(/C=C/c1cc(-c2ccc3c(c2)OCO3)n[nH]1)c1ccc2c(c1)OCO2`: 71.3%.
Still for that read-out and setting: next, `c1cc(C2=N[C@@H]3c4ccccc4C[C@@H]3O2)nc(C2=N[C@@H]3c4ccccc4C[C@@H]3O2)c1`: 99.6%; `COc1ccccc1CNCCCN1C(=O)c2ccc3c4c(ccc(c24)C1=O)C(=O)N(CCCNCCCCNCCCN)C3=O`: -73.8% (active).
The same measure, in the same setting: next, `NC(=N\N=C/c1ccc(O)cc1)/C(N)=N\N=C/c1ccc(O)cc1`: 74.4%.
Turning to `COc1ccc(-c2c(N)n[nH]c2-c2cc(OC)c3c(c2)OCCO3)cc1`, the growth is 101%.
In the case of `C=C1CCC2C(C)(CO)C(O)CCC2(C)C1C/C=C1/C(=O)OCC1O/C=C/c1ccccc1` (stereo unspecified), the growth was 62.7%.
`CC(C)(C)n1cc(-c2ccnc(NCCNS(=O)(=O)c3ccc(F)cc3)c2)c(-c2cccc(O)c2)n1`: the growth is 56.2%.
The same measure, in the same setting: the result for `COc1ccc2c(c1)OC1=C(C(=O)OC1)C2c1cc(OC)c2c(c1)OCO2` (stereo unspecified) reads 39.8%; that for `CC(C)OC(=O)N1CCOCC1`, 95.5%.
The same measure, in the same setting: the result for `CC12CCC3C4(C)COC(c5ccccc5Cl)OC4CCC3(C)C1CC(C1=CCOC1=O)O2` (stereo unspecified) reads 31.2%; that for `CCCOC(=O)n1cccc1`, 91.7%; that for `O=S(=O)(NCCCNc1nccc(-n2ccc3cccnc32)n1)c1cccc(C(F)(F)F)c1`, 101%.
Same read-out and setting: the result for `Cc1ccc(S(=O)(=O)NCCNc2cc(-c3cn(C(C)(C)C)nc3-c3cccc(O)c3)ccn2)cc1` reads 67.3%; that for `Cc1ccc(S(=O)(=O)NCCCNc2cc(-c3cn(C(C)(C)C)nc3-c3cccc(O)c3)ccn2)cc1`, 56%; that for `C=C1CCC2C(C)(CO)C(O)CCC2(C)C1CC(NCc1ccccc1)C1=CCOC1=O` (stereo unspecified), 97.8%.
Turning to `COc1cc(Nc2ncccc2C(=O)NCc2cn(Cc3cccc(Oc4ccccc4)c3)nn2)cc(OC)c1`, the growth is 70.6%.
With `CC12CCC3C4(C)COC(c5ccco5)OC4CCC3(C)C1CC(C1=CCOC1=O)O2` (stereo unspecified), the growth is 103%.
Regarding `C=C1CCC2C3(C)COC(C)(C)OC3CCC2(C)C1C/C=C1/C(=O)OCC1Oc1ccccc1OC` (stereo unspecified), the growth is 60.7%.
Same read-out and setting: the result for `O=C(/C=C/c1ccccc1)c1cccc(O)c1` reads 106%; that for `CC(C)(C)n1cc(-c2ccnc(NCCCNS(=O)(=O)c3ccc(F)cc3)c2)c(-c2cccc(O)c2)n1`, 53.9%; that for `COc1cc(C2C3=C(COC3=O)Nc3cc4c(cc32)OCO4)cc2c1OCO2` (stereo unspecified), 51.9%.
Regarding `O=C(NCCNc1nccc(-n2ccc3cccnc32)n1)c1ccc(C(F)(F)F)cc1`, the growth was 100%.
For the compound `COc1cc(C2C3=C(COC3=O)Nc3cc4c(cc32)CCC4)cc2c1OCO2` (stereo unspecified), the growth was 43.5%.
On the same count and under the same terms, the result for `COc1ccc(-c2ccc(C)n2-c2ccc(-c3nc4cc(Cl)ccc4s3)cc2)cc1` reads 84.8%; that for `O=C(NCc1cn(Cc2cccc(Oc3ccccc3)c2)nn1)c1cccnc1Nc1ccc(F)cc1`, 86.1%; that for `CC12CCCC(CC(=O)c3[nH]c4ccccc4c31)C2` (stereo unspecified), 60.7%.

A further test deals with SK-OV-3 ovarian. The test is described as above. The conditions noted are these: 10 µM unless noted.
Turning to `O=C(NCCCNc1nccc(-n2ccc3cccnc32)n1)c1c(F)cccc1F`, the growth is 116%.
Take `COc1ccc(C(=O)c2cc(OC)c3c(c2)OCO3)cc1O`: the growth is 8.88% (active).
On the same count and under the same terms, next, `Cc1cc(C(C)(C)C)ccc1S`: 105%; `Cn1cnc2c(N3CCN(C(=O)OCc4ccc5c(Cl)cc(Cl)c(O)c5n4)CC3)nc(Cl)nc21`: 97.6%; `Fc1ccccc1-c1nc(-c2nc3cc(Cl)c(Cl)cc3[nH]2)c2ccccn12`: 83.7%.
Same read-out and setting: next, `C1=Cc2ccccc2N(c2nnc(-c3ccccc3)o2)c2ccccc21`: 114%.
On the same count and under the same terms, the result for `COc1cc(C2CC(c3ccc4c(c3)OCO4)=NN2C=O)cc(OC)c1OC` (stereo unspecified) reads 24.7%.
On to `COc1ccc(/C=C2/C(=O)NC(SCC(=O)N3CCN(c4cc5c(cc4F)c(=O)c(C(=O)O)cn5C4CC4)CC3)=NC2N)cc1OC` (stereo unspecified), for which the growth is 121%.
For `COc1cc(C2CC(c3ccc4c(c3)OCO4)=NN2C(C)=O)cc(OC)c1OC` (stereo unspecified), the growth is 10.6%.
On the same count and under the same terms, the result for `COc1cc(NCCCCCN)c2ncccc2c1` reads 109%; that for `C=C1CCC2C(C)(CO)C(O)CCC2(C)C1C/C=C1/C(=O)OCC1Oc1ccccc1C` (stereo unspecified), 122%.
The same measure, in the same setting: the result for `CCCCCCCCCCCCCCCCNC(=O)OC(C)C` reads 69.7%.
For the compound `O=C(/C=C/c1cc(-c2ccc3c(c2)OCO3)n[nH]1)c1ccc2c(c1)OCO2`, the growth was 109%.
As to `c1cc(C2=N[C@@H]3c4ccccc4C[C@@H]3O2)nc(C2=N[C@@H]3c4ccccc4C[C@@H]3O2)c1`, the growth was 117%.
Take `COc1ccccc1CNCCCN1C(=O)c2ccc3c4c(ccc(c24)C1=O)C(=O)N(CCCNCCCCNCCCN)C3=O`: the growth was 9.93% (active).
Still for that read-out and setting: next, `NC(=N\N=C/c1ccc(O)cc1)/C(N)=N\N=C/c1ccc(O)cc1`: 82.6%; `COc1ccc(-c2c(N)n[nH]c2-c2cc(OC)c3c(c2)OCCO3)cc1`: 90.2%.
Still for that read-out and setting: next, `C=C1CCC2C(C)(CO)C(O)CCC2(C)C1C/C=C1/C(=O)OCC1O/C=C/c1ccccc1` (stereo unspecified): 125%; `CC(C)(C)n1cc(-c2ccnc(NCCNS(=O)(=O)c3ccc(F)cc3)c2)c(-c2cccc(O)c2)n1`: 79.3%; `COc1ccc2c(c1)OC1=C(C(=O)OC1)C2c1cc(OC)c2c(c1)OCO2` (stereo unspecified): 8.55% (active).
On the same count and under the same terms, next, `CC(C)OC(=O)N1CCOCC1`: 98.1%; `CC12CCC3C4(C)COC(c5ccccc5Cl)OC4CCC3(C)C1CC(C1=CCOC1=O)O2` (stereo unspecified): 94.5%; `CCCOC(=O)n1cccc1`: 101%.
For the compound `O=S(=O)(NCCCNc1nccc(-n2ccc3cccnc32)n1)c1cccc(C(F)(F)F)c1`, the growth was 112%.
The same measure, in the same setting: next, `Cc1ccc(S(=O)(=O)NCCNc2cc(-c3cn(C(C)(C)C)nc3-c3cccc(O)c3)ccn2)cc1`: 91.4%.
Same read-out and setting: next, `Cc1ccc(S(=O)(=O)NCCCNc2cc(-c3cn(C(C)(C)C)nc3-c3cccc(O)c3)ccn2)cc1`: 85.7%.
Same read-out and setting: next, `C=C1CCC2C(C)(CO)C(O)CCC2(C)C1CC(NCc1ccccc1)C1=CCOC1=O` (stereo unspecified): 105%.
Regarding `COc1ccc2c(c1)NC1=C(C(=O)OC1)C2c1cc(OC)c2c(c1)OCO2` (stereo unspecified), the growth was 13%.
Take `COc1cc(Nc2ncccc2C(=O)NCc2cn(Cc3cccc(Oc4ccccc4)c3)nn2)cc(OC)c1`: the growth was 41.9%.
Still for that read-out and setting: next, `CC12CCC3C4(C)COC(c5ccco5)OC4CCC3(C)C1CC(C1=CCOC1=O)O2` (stereo unspecified): 121%.
`C=C1CCC2C3(C)COC(C)(C)OC3CCC2(C)C1C/C=C1/C(=O)OCC1Oc1ccccc1OC` (stereo unspecified): the growth is 114%.
On to `O=C(/C=C/c1ccccc1)c1cccc(O)c1`, for which the growth is 104%.
Same read-out and setting: next, `CC(C)(C)n1cc(-c2ccnc(NCCCNS(=O)(=O)c3ccc(F)cc3)c2)c(-c2cccc(O)c2)n1`: 83.8%; `COc1cc(C2C3=C(COC3=O)Nc3cc4c(cc32)OCO4)cc2c1OCO2` (stereo unspecified): 12.8%; `O=C(NCCNc1nccc(-n2ccc3cccnc32)n1)c1ccc(C(F)(F)F)cc1`: 99.7%.
The same measure, in the same setting: the result for `COc1cc(C2C3=C(COC3=O)Nc3cc4c(cc32)CCC4)cc2c1OCO2` (stereo unspecified) reads 17.4%; that for `COc1ccc(-c2ccc(C)n2-c2ccc(-c3nc4cc(Cl)ccc4s3)cc2)cc1`, 96.7%; that for `O=C(NCc1cn(Cc2cccc(Oc3ccccc3)c2)nn1)c1cccnc1Nc1ccc(F)cc1`, 52.2%.
The same measure, in the same setting: the result for `CC12CCCC(CC(=O)c3[nH]c4ccccc4c31)C2` (stereo unspecified) reads 53.4%.
